Results filed as inconclusive are left out. Entries that show only a call come without a potency. Activity calls are given as the source filed them. Unless noted, calls follow the shape of the dose curve; as a rule, active = well fitted curve in the direction sought with a large enough effect; inconclusive = small, poorly fitted or top-dose-only effect, or another doubt; inactive = no such curve, though single readings can be large; an effect the other way counts as inactive or inconclusive.
How the values were obtained:
[1] = biological target: Cytochrome P450 1A2 (Homo sapiens) (UniProt P05177); experiment: p450-cyp1a2 (AID 410; calls by dose curve; also: potency is read from the fitted curve at half-maximal effect)
Chain of Cytochrome P450 1A2 (Homo sapiens) (P05177 whole entry, looked up): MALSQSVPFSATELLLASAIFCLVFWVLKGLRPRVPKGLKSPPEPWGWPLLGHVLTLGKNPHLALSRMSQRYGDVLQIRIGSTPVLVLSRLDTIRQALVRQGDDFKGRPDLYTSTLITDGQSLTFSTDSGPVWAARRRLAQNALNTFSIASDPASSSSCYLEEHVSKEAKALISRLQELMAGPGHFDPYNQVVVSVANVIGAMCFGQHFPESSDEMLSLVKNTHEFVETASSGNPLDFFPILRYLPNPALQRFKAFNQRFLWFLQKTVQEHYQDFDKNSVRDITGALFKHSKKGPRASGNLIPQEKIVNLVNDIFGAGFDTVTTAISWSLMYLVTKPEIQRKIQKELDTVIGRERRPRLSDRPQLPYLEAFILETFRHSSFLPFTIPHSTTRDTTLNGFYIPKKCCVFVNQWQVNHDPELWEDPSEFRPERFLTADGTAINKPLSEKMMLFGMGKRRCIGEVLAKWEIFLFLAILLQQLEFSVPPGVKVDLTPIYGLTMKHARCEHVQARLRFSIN
Method in brief: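 Human CYP1A2 (20nM) demethylated Luciferin-ME at its Km (100uM) in 100mM KPO4. After 10 min compound preincubation, NADPH regeneration ran the reaction 60 min at room temperature. Luciferin was read by luminescence, normalized to 57 uM furafylline.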

[2] = biological target: Mitogen-activated protein kinase 10 (Mus musculus) (UniProt Q61831); experiment: JNK3 AlphaScreen Assay (AID 530; active = well fitted curve in either direction with a large enough effect, not every such curve was filed as active;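 also: kinase came from lysate of stimulated human HepG2 cells; signal reports phosphorylation of biotinylated GST-cJun 1-79 at Ser73 with 10 µM ATP; series mostly up to about 57 µM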)
Method in brief: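 Room-temperature AlphaScreen kinase assay; pre-activated HepG2 lysate as JNK3 source, biotin-GST-cJun(1-79) substrate, 10 uM ATP, compound 15 min preincubation.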

[3] = biological target: 3',5'-cyclic-AMP phosphodiesterase 4B (Homo sapiens) (UniProt Q07343); experiment: qHTS Assay for Inhibitors of PDE-IV (AID 607; active = well fitted activation curve with a large enough effect in the main read-out, with a control signal flat, not every such curve was filed as active)
Chain of 3',5'-cyclic-AMP phosphodiesterase 4B (Homo sapiens) (Q07343 whole entry, looked up): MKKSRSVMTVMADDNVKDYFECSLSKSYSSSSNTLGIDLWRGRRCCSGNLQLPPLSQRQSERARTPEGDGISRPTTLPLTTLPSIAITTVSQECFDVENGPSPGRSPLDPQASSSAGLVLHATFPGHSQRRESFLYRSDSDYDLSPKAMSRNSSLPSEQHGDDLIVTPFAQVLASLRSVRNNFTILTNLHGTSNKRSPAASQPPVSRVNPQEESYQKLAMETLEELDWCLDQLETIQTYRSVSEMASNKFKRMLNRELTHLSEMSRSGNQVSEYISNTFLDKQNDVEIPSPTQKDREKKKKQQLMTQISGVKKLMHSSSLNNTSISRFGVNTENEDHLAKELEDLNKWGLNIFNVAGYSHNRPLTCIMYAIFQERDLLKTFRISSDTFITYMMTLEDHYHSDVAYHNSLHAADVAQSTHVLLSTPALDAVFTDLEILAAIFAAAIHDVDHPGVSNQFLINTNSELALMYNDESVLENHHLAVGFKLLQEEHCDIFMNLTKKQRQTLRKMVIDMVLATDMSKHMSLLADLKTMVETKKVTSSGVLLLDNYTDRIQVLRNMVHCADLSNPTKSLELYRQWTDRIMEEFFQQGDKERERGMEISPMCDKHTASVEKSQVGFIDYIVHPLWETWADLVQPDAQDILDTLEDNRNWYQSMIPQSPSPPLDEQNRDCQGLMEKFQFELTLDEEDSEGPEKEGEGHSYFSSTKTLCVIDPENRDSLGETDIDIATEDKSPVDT
Method in brief: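 Live HEK293 cells with a modified cyclic nucleotide-gated (CNG) channel report intracellular cAMP via membrane-potential dye fluorescence (ex 535/em 590 nm). Endogenous PDE-IV was targeted. Compounds were tested at up to 22.9 uM final; RO 20-1724 100 uM served as control.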

[4] = biological target: Cytochrome P450 3A4 (Homo sapiens) (UniProt P08684); experiment: qHTS Assay for Inhibitors and Substrates of Cytochrome P450 3A4 (AID 884); also: potency is read from the fitted curve at half-maximal effect; nearly all actives have a fitted effect of over 50% in size
Chain of Cytochrome P450 3A4 (Homo sapiens) (P08684 whole entry, looked up): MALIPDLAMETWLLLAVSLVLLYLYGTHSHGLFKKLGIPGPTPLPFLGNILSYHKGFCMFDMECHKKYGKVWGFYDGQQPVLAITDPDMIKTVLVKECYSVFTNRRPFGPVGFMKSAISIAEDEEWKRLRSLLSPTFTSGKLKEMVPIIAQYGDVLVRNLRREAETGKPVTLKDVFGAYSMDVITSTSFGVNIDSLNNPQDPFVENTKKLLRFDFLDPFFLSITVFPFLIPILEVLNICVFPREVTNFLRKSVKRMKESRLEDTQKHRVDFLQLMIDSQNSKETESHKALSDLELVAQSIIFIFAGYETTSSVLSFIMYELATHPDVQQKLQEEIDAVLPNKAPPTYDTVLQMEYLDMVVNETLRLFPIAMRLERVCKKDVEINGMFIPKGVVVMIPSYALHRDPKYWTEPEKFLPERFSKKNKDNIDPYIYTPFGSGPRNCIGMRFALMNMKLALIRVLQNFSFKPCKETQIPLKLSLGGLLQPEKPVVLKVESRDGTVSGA
Method in brief: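 20 nM human CYP3A4 with 25 uM Luciferin-PPXE (at KM) in 200 mM KPO4, preincubated 10 min with compound; NADPH regeneration started a 60 min RT reaction. Luciferin detected by luminescence, normalized to 57 uM ketoconazole as full inhibition.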

[5] = biological target: Cytochrome P450 3A4 (Homo sapiens) (UniProt P08684); experiment: qHTS Assay for Activators of Cytochrome P450 3A4 (AID 885); also: nearly all actives have a fitted effect of over 65% in size
Method in brief: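 Quantitative HTS format: compounds preincubated with 20nM human CYP3A4 and Luciferin-PPXE substrate at KM, reaction started by NADPH regeneration, stopped after 60 min, luciferase luminescence read 20 min later.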

[6] = biological target: Cytochrome P450 2D6 (Homo sapiens) (UniProt P10635); experiment: qHTS Assay for Inhibitors and Substrates of Cytochrome P450 2D6 (AID 891); also: potency is read from the fitted curve at half-maximal effect; nearly all actives have a fitted effect of over 60% in size
Chain of Cytochrome P450 2D6 (Homo sapiens) (P10635 whole entry, looked up): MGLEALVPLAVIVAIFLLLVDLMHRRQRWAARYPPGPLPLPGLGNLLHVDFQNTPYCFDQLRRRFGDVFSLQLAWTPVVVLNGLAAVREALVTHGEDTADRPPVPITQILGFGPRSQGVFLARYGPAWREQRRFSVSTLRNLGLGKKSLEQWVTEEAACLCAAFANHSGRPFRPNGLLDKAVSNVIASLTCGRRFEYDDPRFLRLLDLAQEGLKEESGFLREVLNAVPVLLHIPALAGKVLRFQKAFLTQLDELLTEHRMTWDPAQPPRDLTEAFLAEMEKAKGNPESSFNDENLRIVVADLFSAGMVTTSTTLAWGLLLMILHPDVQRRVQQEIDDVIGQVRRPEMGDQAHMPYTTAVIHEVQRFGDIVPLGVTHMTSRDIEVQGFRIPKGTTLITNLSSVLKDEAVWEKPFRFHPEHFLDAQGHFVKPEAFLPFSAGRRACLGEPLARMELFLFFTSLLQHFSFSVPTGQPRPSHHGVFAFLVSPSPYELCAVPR
Method in brief: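 Human CYP2D6 (5 nM) with 30 uM Luciferin-ME EGE (at Km) in 100 mM KPO4, compound preincubated 10 min, then NADPH regeneration system for 60 min at room temperature. Luciferin read by luminescence; normalized to 1.43 uM quinidine.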

[7] = biological target: Cytochrome P450 2C19 (Homo sapiens) (UniProt P33261); experiment: qHTS Assay for Inhibitors and Substrates of Cytochrome P450 2C19 (AID 899); also: potency is read from the fitted curve at half-maximal effect; nearly all actives have a fitted effect of over 60% in size
Chain of Cytochrome P450 2C19 (Homo sapiens) (P33261 whole entry, looked up): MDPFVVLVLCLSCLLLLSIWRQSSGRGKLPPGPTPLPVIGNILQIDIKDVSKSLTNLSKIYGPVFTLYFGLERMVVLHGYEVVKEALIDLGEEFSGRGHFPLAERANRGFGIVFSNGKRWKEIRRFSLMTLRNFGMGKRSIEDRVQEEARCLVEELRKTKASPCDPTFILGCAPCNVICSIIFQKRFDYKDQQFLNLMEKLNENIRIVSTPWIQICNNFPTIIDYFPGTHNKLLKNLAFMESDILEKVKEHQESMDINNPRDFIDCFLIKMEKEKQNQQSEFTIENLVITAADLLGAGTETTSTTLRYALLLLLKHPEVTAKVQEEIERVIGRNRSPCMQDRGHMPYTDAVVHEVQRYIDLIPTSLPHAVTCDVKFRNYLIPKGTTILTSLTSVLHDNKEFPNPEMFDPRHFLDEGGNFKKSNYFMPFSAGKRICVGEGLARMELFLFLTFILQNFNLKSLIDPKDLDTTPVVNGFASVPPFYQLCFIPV
Method in brief: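 5nM enzyme + 10uM Luciferin-H EGE (=KM), 50mM KPO4; cpd pin-transferred, 10 min 37C; NADPH regen, 60 min 37C; stopped w/ luciferin detection reagent, 20 min; luminescence. Normalized to 57uM ketoconazole (AC100).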

SMILES: C[C@@H](C(=O)NCc1ccc(S(C)(=O)=O)cc1)[C@H]1C[C@]1(C)[C@H](NC(=O)OCc1ccccc1)c1ccccc1
- Potency [1]: 12600 nM (active)
- Potency [2]: inactive
- Potency [3]: inactive
- Potency [4]: 3160 nM (active)
- Potency [5]: inactive
- Potency [6]: 398 nM (active)

SMILES: C[C@H](CO)NC(=O)[C@H]1C[C@@H]1[C@H](NP(=O)(c1ccccc1)c1ccccc1)c1ccccc1
- Potency [1]: inactive
- Potency [2]: inactive
- Potency [3]: inactive
- Potency [5]: inactive

SMILES: COC(=O)[C@@]1(Cc2ccccc2)[C@H]2c3cc(C(=O)N4CCCC4)n(Cc4ccc(C)o4)c3C[C@H]2CN1C(=O)c1ccccc1
- Potency [1]: 12600 nM (active)
- Potency [2]: inactive
- Potency [3]: inactive
- Potency [4]: 2000 nM (active)
- Potency [5]: inactive
- Potency [7]: 2510 nM (active)

SMILES: Cc1cc(CNC(=O)[C@H]2C[C@@H]2[C@H](NP(=O)(c2ccccc2)c2ccccc2)c2ccccc2)nn1C
- Potency [1]: inactive
- Potency [2]: inactive
- Potency [3]: inactive
- Potency [4]: 2510 nM (active)
- Potency [5]: inactive

SMILES: O=C(N[C@@H](c1ccccc1)[C@@H]1C[C@H]1C(=O)NCc1ccccn1)OCc1ccccc1
- Potency [1]: 10000 nM (active)
- Potency [2]: inactive
- Potency [3]: inactive
- Potency [4]: 6310 nM (active)
- Potency [5]: inactive
- Potency [7]: 7940 nM (active)

SMILES: COC(=O)[C@@]1(Cc2ccc(F)cc2)[C@H]2c3cc(C(=O)N(C)C)n(Cc4ccc(C(F)(F)F)nc4)c3C[C@H]2CN1C(=O)c1ccccc1
- Potency [1]: inactive
- Potency [2]: inactive
- Potency [3]: inactive
- Potency [4]: 1260 nM (active)
- Potency [5]: inactive

SMILES: Cc1c2c(nc3ccccc13)-c1cccc(=O)n1C2
- Potency [1]: 100 nM (active)
- Potency [2]: inactive
- Potency [3]: inactive
- Potency [5]: inactive

SMILES: COC(=O)C1(CC(C)C)C=C2C(=C(c3ccccc3)C(=O)C2C)CN1 (stereo not given)
- Potency [1]: 15800 nM (active)
- Potency [2]: inactive
- Potency [3]: inactive
- Potency [5]: inactive

SMILES: COC(=O)[C@@]1(Cc2ccc(F)cc2)[C@H]2c3cc(C(=O)N(C)C)n(CCCNc4ccc(C(F)(F)F)cc4Cl)c3C[C@H]2CN1C(=O)c1ccccc1
- Potency [1]: inactive
- Potency [2]: inactive
- Potency [3]: inactive
- Potency [4]: 1580 nM (active)
- Potency [5]: inactive

SMILES: Cc1ccc(CNC(=O)[C@H]2C[C@@H]2[C@H](NP(=O)(c2ccccc2)c2ccccc2)c2ccccc2)c(F)c1F
- Potency [1]: inactive
- Potency [2]: inactive
- Potency [3]: inactive
- Potency [4]: 316 nM (active)
- Potency [5]: inactive

From PubChem BioAssay (NCATS)
